This excerpt belongs to a sample that is enriched for hits.
CD40 NFkB inh – inhibitors of CD40-induced NF-kB signaling, primary screen, BL2 cells, luciferase reporter, single point. CD40L-induced, 4 h. inhibition, % at 10 µM. 83,000 compounds, 0.94% hits. AID 1053188, 2014;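 active = mean inhibition of at least 50% with a set share of replicates also reaching that level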;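 note: 0% = neutral control wells and 100% = IKK inhibitor VII at 50 µM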
* = called active by the depositor; ! = a repeat was not active; [ ] = another dose, or the depositor's remark.

SMILES | CD40 NFkB inh
COc1ccc(CNC(=O)COC(=O)CN2C(=O)C3CC=CCC3C2=O)cc1 (stereo unspecified) | -6
C[C@H]1CN([C@@H](C)CO)C(=O)Cc2cc(NC(=O)Cc3cn(C)c4ccccc34)ccc2O[C@H]1CN(C)Cc1ccc(C(F)(F)F)cc1 | 76*[25 µM]
CN1C(=O)c2cc(NC(=O)Nc3ccccc3Cl)ccc2OC[C@H]2O[C@@H](CC(=O)NCCCN3CCOCC3)CC[C@H]21 | 4[25 µM]
O=C1c2sc3nc4ccccc4n3c2C(=O)N1c1ccccc1Cl | 52*
C[C@H]1CN([C@@H](C)CO)C(=O)c2c(c3ccccc3n2C)-c2ccccc2CO[C@H]1CN(C)Cc1ccncc1 | -6
Cc1nc2nc(C)n(CCN3CCOCC3)c(=O)c2c(-c2cccc([N+](=O)[O-])c2)c1C(=O)CCCCCCCCCCN1CCC(c2ccccc2)(c2ccccc2)CC1 | 115*
Cc1cccc(-c2ccc(C3[C@@H]4CN(C(=O)Nc5ccccc5)C[C@H]3N4)cc2)c1 (stereo partly specified) | 0
CN(C)C(=O)c1ccc(-c2ccc(C3[C@@H]4CN(C(=O)CN5CCOCC5)C[C@H]3N4)cc2)cc1 (stereo partly specified) | -2
CN(C)C(=O)c1ccc(-c2ccc(C3[C@H]4CNC[C@@H]3N4S(=O)(=O)c3ccc(Cl)cc3)cc2)cc1 (stereo partly specified) | -9[25 µM]
CCCNC(=O)N1[C@H](CO)[C@H](c2ccc(-c3cccnc3)cc2)[C@@H]1C#N | 32[25 µM]
O=C(N[C@@H]1CC[C@@H](CCNC(=O)C2CCOCC2)O[C@@H]1CO)c1ccncc1 | -4
O=C(C[C@H]1CC[C@@H]2[C@H](COC[C@H](O)CN2Cc2ccc3c(c2)OCO3)O1)N1CCCCC1 | -4[25 µM]
C[C@H]1CN([C@@H](C)CO)C(=O)c2c(c3ccccc3n2C)-c2ccccc2CO[C@@H]1CN(C)S(=O)(=O)c1ccccc1 | 26
O=C(OCC(=O)N1CCCC1=O)c1cc(S(=O)(=O)N2CCOCC2)ccc1F | 13
Cc1noc(C)c1COc1ccc(C(=O)NCc2ccccn2)cc1 | 3
CCCCC(CC)C(=O)Nc1ncc([N+](=O)[O-])s1 (stereo unspecified) | 8
O=C(NC1=NCCS1)c1cc2ccccc2o1 | 63*
CCOC(=O)C1CCN(C2CCN(Cc3nc(-c4ccccc4)no3)CC2)CC1 | 4
CN1c2ccc(-c3ccccc3F)cc2[C@@H]2[C@@H](CCN2S(=O)(=O)c2ccc(F)cc2)[C@@H]1CO | 6
N#CC1(NC(=O)COC(=O)c2ccc(Cl)nc2)CCCCC1 | 3
NS(=O)(=O)c1ccc(Cl)c(S(N)(=O)=O)c1 | 10
O=C(C1CCCC1)N1C[C@@H]2N[C@H](C1)C2c1ccc(/C=C/c2ccccc2)cc1 (stereo partly specified) | 49*!
N#C[C@H]1[C@@H](c2ccc(C#CC3CCCC3)cc2)[C@@H](CO)N1C(=O)c1cccc(F)c1 | -3
CC(C)[C@@H]1CC=CC[C@H](C)Oc2ccccc2C(=O)N(C)[C@H](C(C)C)C(=O)N1 (mixture of isomers) | 10[25 µM]
O=C(Cc1ccccn1)N[C@@H]1CC[C@H](CCNS(=O)(=O)c2cccc(F)c2)O[C@H]1CO | 6[25 µM]
SMILES | CD40 NFkB inh
CCCNC(=O)N1C[C@@H](O)COC[C@H]2O[C@H](CC(=O)OC)CC[C@@H]21 | -2[25 µM]
Cc1ccc(-c2cnc3c(c2)C(=O)N([C@H](C)CO)C[C@H](C)[C@H](CN(C)C(=O)CN(C)C)O3)cc1 | -6[25 µM]
O=C(c1ccccc1)N1CCN(C2CCCCCC2)CC1 | -3
COc1ccc2c3c(n(C)c2c1)[C@H](CO)N(C(=O)Nc1ccc(F)cc1)CC31CN(C(=O)Cc2ccncc2)C1 | 12[25 µM]
C[C@@H]1CCCCO[C@H](CN(C)CC2CC2)[C@H](C)CN([C@@H](C)CO)C(=O)c2cc(NC(=O)c3ccccc3)ccc2O1 | 3[25 µM]
CN1CCN(Cc2nc3c(c(=O)n(C)c(=O)n3C)n2CCCc2ccccc2)CC1 | 3
COc1ccc(NC(C)=O)cc1S(=O)(=O)N1CC=C(c2ccccc2)CC1 | 16
Cc1cc(C(=O)COC(=O)c2ccc(O)cc2)c(C)n1CC1CCCO1 (stereo unspecified) | 24
COc1ccc(C#Cc2ccc([C@@H]3[C@H](CO)N4CCCCN(C(=O)Nc5cccc(F)c5)C[C@@H]34)cc2)cc1 | 68*[25 µM]
Cc1ccc(OC(=O)N(C)C[C@@H]2OCc3cn(nn3)CCCC(=O)N([C@@H](C)CO)C[C@H]2C)cc1 | 0
CNC[C@H]1Oc2c(NC(=O)NC(C)C)cccc2C(=O)N(C)C[C@@H]1C | 0
Nc1nc2c(F)cccc2s1 | 0
CCCNC(=O)N1[C@H](CO)[C@H](c2ccccc2-c2ccc(F)cc2)[C@@H]1C#N | 28[25 µM]
COc1ccc2nc(C)[nH]c(=O)c2c1 | 3
CO[C@@H](CN(C)S(=O)(=O)c1ccc(Cl)cc1)[C@H](C)CN(Cc1ccccc1Cl)[C@@H](C)CO | 34*
CC[n+]1c(/C=C2/C=C(C)CC(C)(C)C2)sc2ccc(OC)cc21 | 80*
CCC(=O)NC(c1ccc(OC)cc1)c1cc(Cl)c2cccnc2c1O (stereo unspecified) | 8
CSc1nsc(SC)c1C(=O)OCC(F)(F)F | -17
CN1CCN(Cc2nc3ccccc3c(=O)n2Cc2nc(-c3ccc4ccccc4c3)cs2)CC1 | 60*
CC12CN3CC(C)(CN(C1)C3c1ccc([N+](=O)[O-])o1)C2 (stereo unspecified) | -5
O=C(c1ccncc1)N1C[C@@H]2N[C@H](C1)C2c1ccc(/C=C/c2ccccc2)cc1 (stereo partly specified) | 26[25 µM]
N#C[C@H]1[C@H](c2ccc(C#Cc3ccc(F)cc3)cc2)[C@H](CO)N1C(=O)C1CC1 | -26
CN1CCN(C(=O)C[C@H]2C[C@@H]3c4cc(NS(C)(=O)=O)ccc4O[C@@H]3[C@@H](CO)O2)CC1 | -8[25 µM]
COc1ccc(S(=O)(=O)N(C)C[C@H]2OCCCC[C@@H](C)Oc3ccc(NC(=O)Nc4ccc(F)cc4)cc3C(=O)N([C@H](C)CO)C[C@@H]2C)cc1 | 1
CCCC(=O)Nc1ccc2c(c1)C(=O)N(C)C[C@@H](OC)[C@H](C)CN(Cc1ccc(F)cc1)[C@@H](C)CO2 | 7[25 µM]
SMILES | CD40 NFkB inh
COc1cccc(S(=O)(=O)N(C)C[C@@H]2OCc3ccccc3-c3c(n(C)c4ccccc34)C(=O)N([C@H](C)CO)C[C@@H]2C)c1 | 62*[25 µM]
N#C[C@H]1[C@H](c2ccc(C#Cc3ccccc3F)cc2)[C@H](CO)N1C(=O)C1CC1 | 63*[25 µM]
O=[N+]([O-])c1cc2c(cc1Br)-c1ccccc1C2 | -15
N#C[C@@H]1[C@@H](c2ccc(C#Cc3ccccc3F)cc2)[C@H](CO)N1C(=O)C1CCC1 | -29
C/C=C/c1ccc([C@H]2[C@@H](CO)N(C(=O)NC(C)C)[C@@H]2CNC(C)=O)cc1 | -4[25 µM]
CN1C(=O)c2cc(NC(=O)Cc3cccs3)ccc2OC[C@H]2O[C@H](CC(=O)NCCc3ccncc3)CC[C@H]21 | -9[25 µM]
CC(C)C(Cl)=NOC(=O)Nc1ccc(S(N)(=O)=O)cc1 | 112*
CCC(=O)N1C[C@H](C)[C@@H](OC)CN(C)C(=O)c2cc(NC(=O)Nc3ccc(Cl)cc3)ccc2OC[C@H]1C | 14[25 µM]
C/C=C/c1ccc2c(c1)O[C@H](CN(C)C(=O)Nc1cccc(F)c1)[C@H](C)CN([C@H](C)CO)S2(=O)=O | -3[25 µM]
O=C(Cc1ccncc1)Nc1ccc2c(c1)[C@@H]1C[C@@H](CC(=O)N3CCc4ccccc4C3)O[C@H](CO)[C@@H]1O2 | 4[25 µM]
CN1C(=O)c2cc(NC(=O)Nc3ccc(Cl)cc3)ccc2OC[C@@H]2O[C@@H](CC(=O)NCCN3CCCCC3)CC[C@H]21 | 4[25 µM]
CN1c2ccc(C#Cc3cccnc3)cc2[C@H]2[C@H](CCN2C(=O)C2CCCC2)[C@H]1CO | 4

High-throughput results from PubChem BioAssay.
